# Test results: PubChem BioAssay (NCI)
# Compounds without any hit were thinned out: in the full panel of roughly 79,000, 15% have a hit. Values without a mark were called inactive. Active and inactive are the calls of the source. No stated cut-off is given here; in the data, active means growth inhibition above about 70%; inactive means the rest.
# Tests used:
# [1] = NCI Yeast Anticancer Drug Screen. Data for the rad52 strain (AID 147);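 further: 0% = growth of vehicle-treated control cultures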; conditions: S. cerevisiae rad52 mutant growth inhibition, stronger effect = higher value
# Procedure, shortened: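 DNA repair-defective yeast; compound exposure; growth scored against vehicle controls.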
# [2] = NCI Yeast Anticancer Drug Screen. Data for the wt1 strain (AID 149);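 further: 0% = growth of vehicle-treated wt1 cultures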; conditions: S. cerevisiae wt1 strain (SPY 50644) growth inhibition, stronger effect = higher value
# Procedure, shortened: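 Growth inhibition read against vehicle controls after compound exposure of the wt1 yeast strain.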
# [3] = NCI Yeast Anticancer Drug Screen. Data for the rad50EPP+ strain (AID 151);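 further: 0% = growth of vehicle-treated control cultures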; conditions: S. cerevisiae rad50 mutant strain, stronger effect = higher value
# Procedure, shortened: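 rad50EPP+ yeast treated with test compounds. Readout: growth vs vehicle control.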
# [4] = NCI Yeast Anticancer Drug Screen. Data for the mgt1 strain (AID 153); conditions: S. cerevisiae mgt1 mutant growth inhibition, stronger effect = higher value
# Procedure, shortened: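 Growth inhibition relative to vehicle controls was scored for the mgt1 yeast strain after compound exposure.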
# [5] = NCI Yeast Anticancer Drug Screen. Data for the rad50 strain (AID 155);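 further: 0% = growth of vehicle-only cultures of the same strain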; conditions: S. cerevisiae rad50 strain growth inhibition, stronger effect = higher value
# Procedure, shortened: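 Readout: growth inhibition relative to vehicle-treated cultures. Compound exposure was carried out in a genetically defined yeast strain deficient in DNA damage repair.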
# [6] = NCI Yeast Anticancer Drug Screen. Data for the mec2-1 strain (AID 157); conditions: S. cerevisiae mec2-1 strain, stronger effect = higher value
# Procedure, shortened: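 Growth inhibition is read against vehicle-treated controls after compound exposure of the mec2-1 yeast strain, which is defective in DNA damage repair or cell cycle control.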
# [7] = NCI Yeast Anticancer Drug Screen. Data for the rad14 strain (AID 159);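 further: 0% = growth of vehicle-treated control cultures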; conditions: S. cerevisiae rad14 strain growth inhibition, stronger effect = higher value
# Procedure, shortened: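 Growth inhibition vs vehicle controls; genetically altered yeast strain (DNA damage repair defect) treated with test compounds.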
# [8] = NCI Yeast Anticancer Drug Screen. Data for the sgs1 mgt1 strain (AID 161);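 further: 0% = growth of cultures given vehicle only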; conditions: S. cerevisiae sgs1 mgt1 strain, stronger effect = higher value
# Procedure, shortened: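 Yeast cells carrying a defined DNA-repair defect were exposed to test compounds. Growth inhibition was measured relative to vehicle-treated controls.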
# [9] = NCI Yeast Anticancer Drug Screen. Data for the CLN2oe strain (AID 163);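 further: 0% = growth of vehicle-only control cultures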; conditions: S. cerevisiae CLN2oe strain, stronger effect = higher value
# Procedure, shortened: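 Compound-treated yeast; growth vs vehicle ctrl = % inhibition. Genetically altered strain (cell-cycle control).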
# [10] = NCI Yeast Anticancer Drug Screen. Data for the cln2 rad14 strain (AID 165);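 further: 0% = growth equal to vehicle treated cultures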; conditions: S. cerevisiae cln2 rad14 strain, stronger effect = higher value
# Procedure, shortened: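 Growth inhibition, relative to vehicle-treated controls, is the read-out. The test organism is a yeast strain with defined genetic alterations, cln2 rad14.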
# [11] = NCI Yeast Anticancer Drug Screen. Data for the bub3 strain (AID 167); conditions: S. cerevisiae bub3 mutant strain, stronger effect = higher value
# Procedure, shortened: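 Readout: yeast growth inhibition, expressed relative to vehicle-only wells. The test organism is a mutant strain from a panel with lesions in DNA repair or checkpoint genes.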
# [12] = NCI Yeast Anticancer Drug Screen. Data for the wt2 strain (AID 169);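 further: 0% = growth of vehicle-treated yeast cultures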; conditions: S. cerevisiae wt2 strain growth inhibition, stronger effect = higher value
# Procedure, shortened: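 Compound exposure of yeast; growth compared with vehicle controls; inhibition reported.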
# [13] = NCI Yeast Anticancer Drug Screen. Data for the mlh1 strain (AID 171);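 further: 0% = growth of vehicle-treated control cultures of the same strain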; conditions: S. cerevisiae mlh1 strain growth inhibition, stronger effect = higher value
# Procedure, shortened: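 Compounds are applied to a genetically altered yeast strain, and its growth is compared with that of vehicle-treated cultures to give percent inhibition.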
# [14] = NCI Yeast Anticancer Drug Screen. Data for the sgs1 strain (AID 173);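 further: 0% = growth of vehicle-only control cultures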; conditions: S. cerevisiae sgs1 mutant, stronger effect = higher value
# Procedure, shortened: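 Compounds applied to genetically altered yeast; growth compared with vehicle-treated cultures to give % inhibition.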
# [15] = NCI Yeast Anticancer Drug Screen. Data for the mlh1 rad18 strain (AID 175); conditions: S. cerevisiae mlh1 rad18 strain growth inhibition, stronger effect = higher value
# Procedure, shortened: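 Cells of a genetically altered yeast strain, deficient in DNA damage repair, were treated with compound. Their growth was then compared with that of vehicle-treated cultures to give inhibition.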
# [16] = NCI Yeast Anticancer Drug Screen. Data for the rad18 strain (AID 177); conditions: S. cerevisiae rad18 mutant growth inhibition, stronger effect = higher value
# Procedure, shortened: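 Compounds are applied to a repair-deficient yeast strain, and growth is compared with that of vehicle-treated cultures to give percent inhibition.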
# [17] = at 5.0 µM (retest, dose inferred, filed as 0.5)
# [18] = at 50.0 µM (retest, dose inferred, filed as 5.0)
structure (smiles),measurement,setting,value
Cc1c(Cl)c(C)c(Cl)c(O)c1Cl,growth inhibition,[1]; at 1.2 µM,17%
same,growth inhibition,[1]; at 3.7 µM,7%
same,growth inhibition,[1]; at 11.0 µM,28%
same,growth inhibition,[1]; at 33.0 µM,79% (active)
same,growth inhibition,[1]; at 100.0 µM,98% (active)
same,growth inhibition,[2]; at 1.2 µM,11%
same,growth inhibition,[2]; at 3.7 µM,9%
same,growth inhibition,[2]; at 11.0 µM,13%
same,growth inhibition,[2]; at 33.0 µM,80% (active)
same,growth inhibition,[2]; at 100.0 µM,98% (active)
same,growth inhibition,[3]; at 1.2 µM,-21%
same,growth inhibition,[3]; at 3.7 µM,-9%
same,growth inhibition,[3]; at 11.0 µM,-6%
same,growth inhibition,[3]; at 33.0 µM,75% (active)
same,growth inhibition,[3]; at 100.0 µM,93% (active)
same,growth inhibition,[4]; at 1.2 µM,18%
same,growth inhibition,[4]; at 3.7 µM,7%
same,growth inhibition,[4]; at 11.0 µM,56%
same,growth inhibition,[4]; at 33.0 µM,98% (active)
same,growth inhibition,[4]; at 100.0 µM,98% (active)
same,growth inhibition,[5]; at 1.2 µM,-14%
same,growth inhibition,[5]; at 3.7 µM,-21%
same,growth inhibition,[5]; [17],45%
same,growth inhibition,[5]; at 11.0 µM,-8%
same,growth inhibition,[5]; at 33.0 µM,92% (active)
same,growth inhibition,[5]; [18],95% (active)
same,growth inhibition,[5]; at 50.0 µM,92.9% (active)
same,growth inhibition,[5]; at 100.0 µM,98% (active)
same,growth inhibition,[6]; at 1.2 µM,-19%
same,growth inhibition,[6]; at 3.7 µM,7%
same,growth inhibition,[6]; [17],51%
same,growth inhibition,[6]; at 11.0 µM,-7%
same,growth inhibition,[6]; at 33.0 µM,79% (active)
same,growth inhibition,[6]; [18],96% (active)
same,growth inhibition,[6]; at 50.0 µM,93.2% (active)
same,growth inhibition,[6]; at 100.0 µM,99% (active)
same,growth inhibition,[7]; at 1.2 µM,5%
same,growth inhibition,[7]; at 3.7 µM,6%
same,growth inhibition,[7]; at 11.0 µM,11%
same,growth inhibition,[7]; at 33.0 µM,95% (active)
same,growth inhibition,[7]; at 100.0 µM,99% (active)
same,growth inhibition,[8]; [17],2%
same,growth inhibition,[8]; [18],99% (active)
same,growth inhibition,[8]; at 50.0 µM,90.8% (active)
same,growth inhibition,[9]; at 1.2 µM,8%
same,growth inhibition,[9]; at 3.7 µM,-11%
same,growth inhibition,[9]; at 11.0 µM,29%
same,growth inhibition,[9]; at 33.0 µM,88% (active)
same,growth inhibition,[9]; at 100.0 µM,99% (active)
same,growth inhibition,[10]; [17],32%
same,growth inhibition,[10]; [18],100% (active)
same,growth inhibition,[10]; at 50.0 µM,93% (active)
same,growth inhibition,[11]; at 1.2 µM,-17%
same,growth inhibition,[11]; at 3.7 µM,-2%
same,growth inhibition,[11]; [17],27%
same,growth inhibition,[11]; at 11.0 µM,12%
same,growth inhibition,[11]; at 33.0 µM,76% (active)
same,growth inhibition,[11]; [18],100% (active)
same,growth inhibition,[11]; at 50.0 µM,93% (active)
same,growth inhibition,[11]; at 100.0 µM,100% (active)
same,growth inhibition,[12]; at 1.2 µM,-25%
same,growth inhibition,[12]; at 3.7 µM,-20%
same,growth inhibition,[12]; at 11.0 µM,14%
same,growth inhibition,[12]; at 33.0 µM,92% (active)
same,growth inhibition,[12]; at 100.0 µM,99% (active)
same,growth inhibition,[13]; at 1.2 µM,8%
same,growth inhibition,[13]; at 3.7 µM,-4%
same,growth inhibition,[13]; at 11.0 µM,29%
same,growth inhibition,[13]; at 33.0 µM,91% (active)
same,growth inhibition,[13]; at 100.0 µM,99% (active)
same,growth inhibition,[14]; at 1.2 µM,15%
same,growth inhibition,[14]; at 3.7 µM,9%
same,growth inhibition,[14]; at 11.0 µM,34%
same,growth inhibition,[14]; at 33.0 µM,95% (active)
same,growth inhibition,[14]; at 100.0 µM,99% (active)
same,growth inhibition,[15]; [17],33%
same,growth inhibition,[15]; [18],97% (active)
same,growth inhibition,[15]; at 50.0 µM,72.2% (active)
same,growth inhibition,[16]; at 1.2 µM,-26%
same,growth inhibition,[16]; at 3.7 µM,-4%
same,growth inhibition,[16]; at 11.0 µM,-25%
same,growth inhibition,[16]; at 33.0 µM,65%
same,growth inhibition,[16]; at 100.0 µM,97% (active)
CC(C)(Br)C(=O)/C=C/c1ccccc1,growth inhibition,[1]; at 1.2 µM,8%
same,growth inhibition,[1]; at 3.7 µM,21%
same,growth inhibition,[1]; at 11.0 µM,47%
same,growth inhibition,[1]; at 33.0 µM,73% (active)
same,growth inhibition,[1]; at 100.0 µM,91% (active)
same,growth inhibition,[2]; at 1.2 µM,3%
same,growth inhibition,[2]; at 3.7 µM,9%
same,growth inhibition,[2]; at 11.0 µM,9%
same,growth inhibition,[2]; at 33.0 µM,10%
same,growth inhibition,[2]; at 100.0 µM,17%
same,growth inhibition,[3]; at 1.2 µM,21%
same,growth inhibition,[3]; at 3.7 µM,51%
same,growth inhibition,[3]; at 11.0 µM,76% (active)
same,growth inhibition,[3]; at 33.0 µM,88% (active)
same,growth inhibition,[3]; at 100.0 µM,95% (active)
same,growth inhibition,[4]; at 1.2 µM,-2%
same,growth inhibition,[4]; at 3.7 µM,-1%
same,growth inhibition,[4]; at 11.0 µM,4%
same,growth inhibition,[4]; at 33.0 µM,7%
same,growth inhibition,[4]; at 100.0 µM,15%
same,growth inhibition,[5]; at 1.2 µM,6%
same,growth inhibition,[5]; at 3.7 µM,11%
same,growth inhibition,[5]; [17],15%
same,growth inhibition,[5]; at 11.0 µM,26%
same,growth inhibition,[5]; at 33.0 µM,34%
same,growth inhibition,[5]; [18],93% (active)
same,growth inhibition,[5]; at 50.0 µM,88.3% (active)
same,growth inhibition,[5]; at 100.0 µM,60%
same,growth inhibition,[6]; at 1.2 µM,5%
same,growth inhibition,[6]; at 3.7 µM,7%
same,growth inhibition,[6]; [17],-14%
same,growth inhibition,[6]; at 11.0 µM,17%
same,growth inhibition,[6]; at 33.0 µM,28%
same,growth inhibition,[6]; [18],89% (active)
same,growth inhibition,[6]; at 50.0 µM,95.7% (active)
same,growth inhibition,[6]; at 100.0 µM,48%
same,growth inhibition,[7]; at 1.2 µM,6%
same,growth inhibition,[7]; at 3.7 µM,14%
same,growth inhibition,[7]; at 11.0 µM,27%
same,growth inhibition,[7]; at 33.0 µM,59%
same,growth inhibition,[7]; at 100.0 µM,97% (active)
same,growth inhibition,[8]; [17],68%
same,growth inhibition,[8]; [18],92% (active)
same,growth inhibition,[8]; at 50.0 µM,91.3% (active)
same,growth inhibition,[9]; at 1.2 µM,-4%
same,growth inhibition,[9]; at 3.7 µM,-3%
same,growth inhibition,[9]; at 11.0 µM,-5%
same,growth inhibition,[9]; at 33.0 µM,4%
same,growth inhibition,[9]; at 100.0 µM,19%
same,growth inhibition,[10]; [17],3%
same,growth inhibition,[10]; [18],87% (active)
same,growth inhibition,[10]; at 50.0 µM,97.2% (active)
same,growth inhibition,[11]; at 1.2 µM,-3%
same,growth inhibition,[11]; at 3.7 µM,-7%
same,growth inhibition,[11]; [17],-16%
same,growth inhibition,[11]; at 11.0 µM,-7%
same,growth inhibition,[11]; at 33.0 µM,-2%
same,growth inhibition,[11]; [18],63%
same,growth inhibition,[11]; at 50.0 µM,22.1%
same,growth inhibition,[11]; at 100.0 µM,7%
same,growth inhibition,[12]; at 1.2 µM,0%
same,growth inhibition,[12]; at 3.7 µM,3%
same,growth inhibition,[12]; at 11.0 µM,6%
same,growth inhibition,[12]; at 33.0 µM,10%
same,growth inhibition,[12]; at 100.0 µM,18%
same,growth inhibition,[13]; at 1.2 µM,0%
same,growth inhibition,[13]; at 3.7 µM,4%
same,growth inhibition,[13]; at 11.0 µM,10%
same,growth inhibition,[13]; at 33.0 µM,15%
same,growth inhibition,[13]; at 100.0 µM,27%
same,growth inhibition,[14]; at 1.2 µM,24%
same,growth inhibition,[14]; at 3.7 µM,50%
same,growth inhibition,[14]; at 11.0 µM,66%
same,growth inhibition,[14]; at 33.0 µM,70% (active)
same,growth inhibition,[14]; at 100.0 µM,80% (active)
same,growth inhibition,[15]; [17],74% (active)
same,growth inhibition,[15]; [18],95% (active)
same,growth inhibition,[15]; at 50.0 µM,71.9% (active)
same,growth inhibition,[16]; at 1.2 µM,94% (active)
same,growth inhibition,[16]; at 3.7 µM,95% (active)
same,growth inhibition,[16]; at 11.0 µM,96% (active)
same,growth inhibition,[16]; at 33.0 µM,96% (active)
same,growth inhibition,[16]; at 100.0 µM,97% (active)
